Most compounds without a hit are left out; they make up all but 0.4% or so of the library.
FMDV antiviral: Primary qHTS Assay for Foot and Mouth Disease Virus Antivirals against NCGC Sytravon and CBC Compound Libraries: Firefly Luciferase Signal | FMDV antiviral cell assay, firefly luciferase signal | Potency, µM (series often up to 57.5 µM), inactives show top-dose activity change, negative = inhibition, usual class: inhibitors | 120,000 compounds, 0.23% hits | AID 1745856, 2022; note: nearly all actives have a fitted effect of over 60% in size
FMDV Renilla: Primary qHTS Assay for Foot and Mouth Disease Virus Antivirals against NCGC Sytravon and CBC Compound Libraries: Renilla Luciferase Signal | FMDV replicon cells, Renilla luciferase signal | 120,000 compounds, 0.32% hits | Potency, µM (series often up to 57.5 µM), without a hit: at the highest dose activity change, negative = inhibition, usual class: inhibitors | AID 1745857, 2022; note: nearly all actives have a fitted effect of over 55% in size
* hit, by the source's call; ? = inconclusive; [ ] = dose if it differs, or a comment. Calls come from the whole dose curve. % is set by controls: 0 for no effect and ±100 for the full control effect; potency is the fitted concentration of half-maximal effect.

SMILES | FMDV antiviral | FMDV Renilla
COc1ccc(C(=O)N2CCC(c3nc4ccccc4s3)CC2)cc1Cl | 28µM* | ?
CCC(C)NC(=O)c1ccc(N(C)C2CCCCC2)cc1 (stereo not drawn) | 205% | -3%[1.06 µM]
CN(Cc1ccc(-c2ccc(Cl)cc2)o1)C(=O)CNC(=O)c1ccccc1F | -7% | 9%
COc1ccccc1-c1cc2nc(C)c(CCC(=O)Nc3cc(C)ccc3C)c(C)n2n1 | 35µM* | -13%
Cc1ccc(OCCn2cc(C(=O)C3CC3)c3ccccc32)cc1 | 68% | 41%
Cc1ccccc1S(=O)(=O)Cc1ccc(C(=O)NCCN(C)C)o1 | -2% | -7%
COc1ccc(-c2cc(C(F)(F)F)nc(S(C)(=O)=O)n2)cc1 | -32% | ?
COc1cc(CNCC2CCNCC2)ccc1OCc1ccccc1Cl | ? | 35µM*
COc1ccc(CNC(=O)C(C)OC(=O)c2ccc3c(c2)NC(=O)CS3)cc1OC (stereo not drawn) | 25µM* | ?
CCOc1ccc(CN(CC)Cc2cc(=O)n3[nH]c(-c4cccc(C)c4)cc3n2)cc1 | -13% | -11%
Cn1c(=O)c2c(ncn2Cc2ccc(F)cc2)n(C)c1=O | 8% | -6%
COc1ccc(Nc2nc3ccccc3nc2NS(=O)(=O)c2cccc(Cl)c2)cc1 | 4% | 54%
CCOc1cc(C(=O)Nc2ccc(N3CCCC3)c(Cl)c2)cc(OCC)c1OCC | 4% | 14%
CC(C)=CC(=O)CC1(C#N)C(N)=C(C=O)CC1(C#N)C#N (stereo not drawn) | 20% | 11%
c1ccc(OCCN2CCC(c3nc4ccccc4s3)CC2)cc1 | 74% | 6%
C=CCNc1nc2c(c(=O)n(C)c(=O)n2C)n1Cc1ccccc1Cl | -14% | -19%
COc1ccc(CNC(=O)c2nc(-c3ccccc3)oc2C)cc1OC | ? | 18µM*
COc1ccc2c(=O)c(-c3ccc(OC)c(OC)c3)c(C(F)(F)F)oc2c1 | 24% | -7%
CCOc1ccc(CN2CCN(Cc3ccc4c(c3)c3ccccc3n4CC)CC2)cc1 | 22% | ?
N#Cc1ccc(CN2CCN(C(=O)c3ccc(Cn4nnc5ccccc54)cc3)CC2)cc1 | 6.3µM* | 5µM*
CCC(C)NC(=O)CCNC(=O)c1cc2ccc(OC)cc2nc1C (stereo not drawn) | 11% | -4%
CC(C)C(=O)Oc1ccc2c(=O)c(-c3ccc(Cl)cc3)coc2c1 | 184% | -6%
CCOc1ccccc1NC(=O)Cn1nc(N2CCN(c3ccccc3)CC2)ccc1=O | -11% | 18%
COc1cc(CNC(=O)c2nccnc2N)ccn1 | -9% | ?
Cc1c(Cl)cccc1NCC(=O)N1CCN(S(C)(=O)=O)CC1 | 0% | -6%
SMILES | FMDV antiviral | FMDV Renilla
COc1ccc(C(=O)OCc2nc(-c3ccc(F)cc3)no2)cc1S(=O)(=O)N1CCCCC1C (stereo not drawn) | 11% | -5%
CCOc1ccc(-c2nc(CSCC(=O)N3CCN(c4ccc(F)cc4)CC3)c(C)o2)cc1 | -1% | -5%
Cc1nc2cc(-c3ccccc3)nn2c(C)c1CCC(=O)NCCc1ccccc1 | ? | 6%
O=C(CN1C(=O)c2ccccc2S1(=O)=O)c1ccc(-c2ccc(Br)cc2)cc1 | 33% | -10%
COc1ccc(CCNc2nccn(-c3ccc(C)c(C)c3)c2=O)cc1OC | ? | 7.9µM*
N#C/C(=C/c1ccc2ncccc2c1)c1nc2ccccc2[nH]1 | 46% | 1%
CC1=C2C(=O)CC(C)CC2=Nc2ccccc2N1 (stereo not drawn) | 11% | 2%
Cc1nc(C)c(-c2ccc(SCC(=O)Nc3ccc(C)c(F)c3)nn2)s1 | 3% | 2%
CC(=O)c1ccc(S(=O)(=O)N2CCn3cccc3C2c2ccccc2F)cc1 (stereo not drawn) | 13% | 32µM*
O=C(O)c1cccc(-c2noc(-c3ccccc3F)n2)c1 | 2.5µM* | -6%
COc1ccc(-c2c(C)oc3cc(OS(=O)(=O)c4ccc(C)cc4)ccc3c2=O)cc1 | 3.2µM* | 2.2µM*
N#Cc1c(NC(=O)c2cc(=O)c3ccccc3o2)sc2c1CCCC2 | 138% | 1%
CNC(=O)c1cccc(OCc2coc(-c3cccc(F)c3)n2)c1 | -16% | 13µM*
CCOC(=O)c1cn[nH]c1S(=O)(=O)N1CCCCCCC1 | -10% | -5%
CC(=O)OC1CC2(O)[C@@H]3CCC4CC(OC5CC(O)C(OC6CC(O)C(OC7CC(O)C(O)C(C)O7)C(C)O6)C(C)O5)CCC4(C)[C@H]3CCC2(C)C1C1=CC(=O)OC1 (stereo partly drawn) | 0.63µM* | ?
CC(C)(C)c1ccc2c(c1)OCCOCCOCCOc1cc(C(C)(C)C)ccc1OCCOCCOCCO2 | ? | 28µM*
Cc1ccc2nc(CN3CCN(S(=O)(=O)c4cccc(C(F)(F)F)c4)CC3)cn2c1 | -4% | 1%
Oc1ccc2ccccc2c1C=Nc1ccc(F)c(F)c1F | -16% | -13%
O=C(NCc1cccc(Cl)c1)c1cc2ccc3cccnc3c2[nH]1 | 26% | 22%
COc1ccc(C2=C(C)C(N3CCC(C(=O)Nc4ccc(C)c(Cl)c4)CC3)=NS2(=O)=O)cc1 | -6% | -5%
COc1ccc2cc(COC(=O)C3COc4ccccc4O3)ccc2c1 (stereo not drawn) | 0% | 12%
Cc1ccccc1C(=O)N1CCN(c2ccc(NC(=O)c3ccc4c(c3)OCCO4)cc2)CC1 | ? | 16µM*
COCC(=O)N1CCN(c2oc(-c3ccc(C)cc3)nc2S(=O)(=O)c2ccc(F)cc2)CC1 | -7% | 5%
CCN(CC)Cc1ccc(CNC(=O)/C=C/c2cccs2)cc1 | 4% | 4%
Cn1cc(-c2nc(COc3cccc4c3OC(C)(C)C4)cs2)cn1 | -1% | 0%
SMILES | FMDV antiviral | FMDV Renilla
CC(=O)c1c(C)[nH]c(C(=O)C(C)OC(=O)c2cc(Cl)ccc2F)c1C (stereo not drawn) | 19% | 16%
COc1ccc(C(=O)Nc2ccc3c(c2)N(C2CCCC2)C(=O)c2ccccc2S3)cc1OC | ? | 10µM*
CNC(=O)c1ccccc1OCc1coc(-c2ccc(OC)cc2)n1 | -11% | ?
Cc1ccc(S(=O)(=O)N2CCc3cc(C(=O)Nc4ccc(C(F)(F)F)cc4)ccc32)cc1 | 2% | 136%
Cn1c(=O)c2c(ncn2Cc2cccc3ccccc23)n(C)c1=O | ? | 5.6µM*
O=c1c2ccccc2nc(/C=C/c2cccc3ccccc23)n1-c1ccccc1Cl | ? | 25µM*
COc1ccc(-c2cc(Nc3cccc(OC)c3)nc(C)n2)cc1 | 178% | 1%
COc1ccc(CNCCc2ccc(Cl)cc2)cc1 | 7% | -27%
C=C(C)COc1ccc2c(C)c(CC(=O)NCCc3ccc(S(N)(=O)=O)cc3)c(=O)oc2c1 | 4µM* | 3.5µM*
CCS(=O)(=O)c1ncc(N(Cc2ccccc2)Cc2ccco2)c(C(=O)Nc2cccc(Cl)c2C)n1 | -6% | 18%
COc1ccc(NC(=O)COc2ccccc2Cl)c2cccnc12 | 11µM* | 10µM*
C=CCNc1nc2c(c(=O)n(C)c(=O)n2C)n1Cc1ccc(Cl)cc1 | 14µM* | 13µM*
Cc1ccccc1-n1nc(CO)c(C(=O)NCC(c2ccccc2)c2ccccc2)n1 | ? | 8.9µM*
CCCN(Cc1cc(=O)[nH]c2c(C)cc(C)cc12)C(=O)Nc1cc(Cl)c(OC)cc1OC | 32% | 140%
CC(OC(=O)c1cc(-c2ccco2)nc2ccccc12)C(=O)NC(=O)NC(C)(C)C (stereo not drawn) | 15% | 7%
CCOc1ccc(C(=O)c2ccc(Cl)cc2)cc1 | 42% | 20%
CC1Sc2ccc(C(=O)NNC(=O)CSc3cccc4cccnc34)cc2NC1=O (stereo not drawn) | 12% | 2%
